Data reported in PubChem BioAssay (NCI).
“And” between values parts separate entries of the source, which are not always exact repeats. Identical values can stand only once. The panel holds about 83,000 compounds, 20% with a hit somewhere; the sample as a whole holds those more often.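 Assay: single dose, 48 h. Readout: percent growth (0 = no net growth; negative = cell death). Active: <10.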 The source made the active and inactive calls.

What was measured:
Assay in all cases: NCI-60 one-dose screen, 48 h (100 = growth as untreated, 0 = no growth, -100 = all killed)
[1] = system: NCI/ADR-RES ovarian; conditions: 10 µM
[2] = system: T-47D breast; conditions: 10 µM
[3] = system: BT-549 breast; conditions: 10 µM
[4] = system: MDA-MB-435 melanoma; conditions: 10 µM
[5] = system: SW-620 colon; conditions: 10 µM
[6] = system: HCT-116 colon; conditions: 10 µM
[7] = system: HCC-2998 colon; conditions: 10 µM
[8] = system: KM12 colon; conditions: 10 µM
[9] = system: MCF7 breast; conditions: 10 µM unless noted

Row | Compound | growth [1] | growth [2] | growth [3] | growth [4] | growth [5] | growth [6] | growth [7] | growth [8] | growth [9]
1 | CN(C)CC1(N)C(=O)NC(=O)NC1=O | 107% (inactive) | 89.4% (inactive) | 111% (inactive) | 103% (inactive) | 106% (inactive) | 92.9% (inactive) | 99.4% (inactive) | 101% (inactive) | –
2 | COC(C(=O)C(O)C(C)O)C1Cc2cc3cc(OC4CC(OC(C)=O)C(OC5CC(O)C(OC)C(C)O5)C(C)O4)cc(O)c3c(O)c2C(=O)C1OC1CC(OC2CC(OC3CC(C)(O)C(OC(=O)C(C)C)C(C)O3)C(O)C(C)O2)C(O)C(C)O1 (stereo not drawn) | 47.4% (inactive) | -24.1% (active) | -74.8% (active) | -89.4% (active) | -12% (active) | -40.2% (active) | -94.4% (active) | -10.4% (active) | 1.47% (active)
3 | Cc1ccc(NC(=O)CBr)cc1 | 106% (inactive) | 98.5% (inactive) | 139% (inactive) | 102% (inactive) | 92.8% (inactive) | 106% (inactive) | 113% (inactive) | 109% (inactive) | 93.5% (inactive)
4 | O=C1C(=O)c2ccccc2-c2ccccc21 | -41.5% (active) | -50% (active) | – | -97.9% (active) | -63.3% (active) | -81.5% (active) | -35.4% (active) | -84.5% (active) | -66.4% (active)
5 | O=C(CBr)Nc1ccc(Cl)cc1 | 94.5% (inactive) | 67.8% (inactive) | – | 87% (inactive) | 9.26% (active) | 54.4% (inactive) | 112% (inactive) | 102% (inactive) | 45% (inactive)
6 | [O-][n+]1ccccc1S | 37% (inactive) | 53.4% (inactive) | – | 53.8% (inactive) | 42% (inactive) | -9.38% (active) | 76.7% (inactive) | 46.5% (inactive) | 25.3% (inactive)
7 | O=[N+]([O-])c1ccc(N2CCOCC2)c2c1no[n+]2[O-] | 16.3% (inactive) | 2.59% (active) | – | 29.2% (inactive) | 3.22% (active) | -25.9% (active) | -49.1% (active) | -73.5% (active) | 13.7% (inactive)
8 | C[C@]12CC[C@H]3[C@@H](CCC4=CC(=O)CC[C@@H]43)[C@@H]1CC[C@@H]2OC(=O)N(CCCl)N=O | 49% (inactive) | 54.2% (inactive) | 66.6% (inactive) | 68.5% (inactive) | 52.5% (inactive) | 51.7% (inactive) | 58.1% (inactive) | 28.2% (inactive) | –
9 | CCOP(=O)(OCC)C(O)c1ccccc1Cl (stereo not drawn) | 103% (inactive) | 89.1% (inactive) | – | 119% (inactive) | 99.2% (inactive) | 98.8% (inactive) | 102% (inactive) | 103% (inactive) | 103% (inactive)
10 | C/C1=C\[C@H](C)C[C@H](C)OC(=O)C[C@H](c2ccc(O)cc2)NC(=O)[C@@H](Cc2c(Br)[nH]c3ccccc23)N(C)C(=O)[C@H](C)NC(=O)[C@@H](C)C1 | -21.9% (active) | 4.52% (active) | – | -12.2% (active) | 6.45% (active) | 0.922% (active) | -86.3% (active) | -4.41% (active) | 9.48% (active)
11 | CC/C(=C/c1ccc(OC)cc1OC)[N+](=O)[O-] | 41.8% (inactive) | -12.9% (active) | – | 46% (inactive) | -20.1% (active) | -58.8% (active) | 102% (inactive) | 25.5% (inactive) | 0.465% (active)
12 | COC12C(COC(N)=O)C3=C(C(=O)C(C)=C(N)C3=O)N1CC1C2N1C (stereo not drawn) | 66.9% (inactive) | 52.8% (inactive) | 60% (inactive) | 68.6% (inactive) | 36.8% (inactive) | 44.3% (inactive) | -4.28% (active) | 64.2% (inactive) | –
13 | COc1cc2c(c(OC)c1OC)-c1ccc(O)c(=O)cc1[C@@H](NC(C)=O)CC2 | 74.3% (inactive) | 18.4% (inactive) | 59.9% (inactive) | 45.6% (inactive) | 50.2% (inactive) | 26.1% (inactive) | 66.9% (inactive) | 57.4% (inactive) | –
14 | O=[N+]([O-])/C=C/c1ccc([N+](=O)[O-])cc1 | 78.7% (inactive) and 85.8% (inactive) | 48.7% (inactive) and 57.1% (inactive) | – | -48.9% (active) and 81.1% (inactive) | -72.6% (active) and 12.2% (inactive) | -93% (active) and 48.4% (inactive) | -91% (active) and 98.9% (inactive) | -54.2% (active) and 99.7% (inactive) | -14.5% (active) and 23.1% (inactive)
15 | COC1CC2C=C(C)/C=C/C=C/C(=O)NC(c3ccccc3)C/C=C/CCC(O)CC(=O)C2=C1O (stereo not drawn) | -44.5% (active) | -65.5% (active) | -98% (active) | -90.5% (active) | -75.9% (active) | -96.7% (active) | -53% (active) | -76.1% (active) | –
16 | COc1cc([N+](=O)[O-])c2ncccc2c1[N+](=O)[O-] | 81.7% (inactive) | 50.9% (inactive) | – | 44.8% (inactive) | -61.5% (active) | 14.4% (inactive) | 102% (inactive) | 20.3% (inactive) | 23.3% (inactive)
17 | COc1ccccc1/C=C/[N+](=O)[O-] | 91.4% (inactive) | 50.7% (inactive) | – | 39.3% (inactive) | 58.8% (inactive) | 36.2% (inactive) | 88.7% (inactive) | 65.9% (inactive) | 28.8% (inactive)
18 | NNc1ccccc1 | 83.1% (inactive) | 53.9% (inactive) | – | 88.6% (inactive) | 64.5% (inactive) | 78.4% (inactive) | 104% (inactive) | 64.7% (inactive) | 86.8% (inactive)
19 | Oc1ccccc1-c1ccccc1 | 99.9% (inactive) and 110% (inactive) | 94% (inactive) | 111% (inactive) and 96.9% (inactive) | 107% (inactive) and 111% (inactive) | 109% (inactive) and 103% (inactive) | 109% (inactive) and 96.6% (inactive) | 92.7% (inactive) | 102% (inactive) and 109% (inactive) | –
20 | NC(Cc1ccccc1)c1ccccc1 (stereo not drawn) | 106% (inactive) and 102% (inactive) | 95.7% (inactive) and 101% (inactive) | – | 106% (inactive) and 102% (inactive) | 112% (inactive) and 104% (inactive) | 99.7% (inactive) and 98.4% (inactive) | 105% (inactive) and 102% (inactive) | 104% (inactive) and 110% (inactive) | 97.5% (inactive) and 97% (inactive)
21 | Cn1c(O)c(N=O)c(=O)n(C)c1=O | 101% (inactive) and 102% (inactive) | 101% (inactive) and 97% (inactive) | 109% (inactive) and 99% (inactive) | 113% (inactive) and 93.3% (inactive) | 97% (inactive) and 98.9% (inactive) | 113% (inactive) and 97.3% (inactive) | 107% (inactive) | 102% (inactive) and 98.6% (inactive) | –
22 | O=C(CBr)Nc1ccccc1 | 103% (inactive) | 92.6% (inactive) | – | 102% (inactive) | 59.9% (inactive) | 84.7% (inactive) | 105% (inactive) | 102% (inactive) | 68.6% (inactive)
23 | COc1ccc(/C=C\[N+](=O)[O-])cc1OC | 91.3% (inactive) and 86.9% (inactive) | 62.8% (inactive) and 42.3% (inactive) | – | 12.3% (inactive) and 31.1% (inactive) | 37.7% (inactive) and 55.6% (inactive) | 13.2% (inactive) and 0.137% (active) | 61% (inactive) and 54.3% (inactive) | 33.7% (inactive) and 57.2% (inactive) | 12.6% (inactive) and 16.4% (inactive)
24 | CC(C)(C)OOC(=O)/C=C\C(=O)OOC(C)(C)C | 109% (inactive) | 101% (inactive) | – | 119% (inactive) | 98.7% (inactive) | 106% (inactive) | 104% (inactive) | 94.6% (inactive) | 98.7% (inactive)
25 | CC(=O)[O][Hg][c]1c(C)c(C)cc(C)c1C | 78.1% (inactive) | -27.8% (active) | -70.4% (active) | -91.4% (active) | -93.5% (active) | -98.8% (active) | 12.5% (inactive) | 50.5% (inactive) | –
26 | C[CH2][Hg][S]c1ccccc1C(=O)O | -13.9% (active) | -80% (active) | – | -12.7% (active) | -87% (active) | -88.9% (active) | 59.8% (inactive) | 69.9% (inactive) | -95.9% (active)
27 | O=[N+]([O-])c1ccc(Br)c([N+](=O)[O-])c1 | 99% (inactive) | 54.4% (inactive) | – | 102% (inactive) | 44.4% (inactive) | 32.3% (inactive) | 96.2% (inactive) | 53.6% (inactive) | 52.5% (inactive)
